Compound activity deposited in PubChem by several laboratories.
Hits are enriched below; roughly 2.2% of the tested compounds scored in any of these assays.
p-CIP stab down: compounds decreasing mouse p/CIP protein stability. decrease of EGFP signal, % at 10 µM. F442A p/CIP-EGFP cells, EGFP fluorescence, 16 h. actives 0.01% (n = 290,000). Q05BA5;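 active means EGFP signal decrease of at least 30% at 10 µM or well 3 SD below plate mean, unless failing retest; inactive means the rest, including hits failing retest or dose response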
PvdQ acylase: blocks Pseudomonas aeruginosa PvdQ acylase activity; actives 0.063% (n = 340,000); inhibition, % at 10 µM; purified PvdQ acylase, fluorescence plate reader; in the data active means inhibition above about 30%, passing the limit was not always enough;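 further: 0% = vehicle neutral wells and 100% = reference inhibitor wells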
GASC-1 inh: inhibitors of human GASC-1 (JMJD2C) demethylase; inhibition, % at 2.35 µM; AID 2099; Q9H3R0; actives 0.069% (n = 330,000); GST-JMJD2C(1-420) H3K9me3 demethylation, DELFIA europium;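 active means more than half of a compound's replicate wells show inhibition beyond 50%, single wells judged on their own value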;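 further: signal counts dimethyl H3K9 product captured on neutravidin plate; 0% = median of DMSO wells and 100% = 0.3 times that DMSO median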
Mot1-301 SUMO: SUMOylation pathway inhibition by Mot1-301 growth rescue. S. cerevisiae Mot1-301 growth rescue, ATP luminescence, 38.5C; percent above DMSO median, 100 means doubled. growth rescue, % at 18.8 µM. actives 1% (n = 320,000). AID 2716;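 active means every valid replicate shows activation above 250% relative to neutral control wells; inactive means the rest, any valid replicate at or below 250%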;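 further: OY570 slx delta 5 strain wells were the positive control but not used for scaling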
PHOSPHO1 inh: inhibitors of human PHOSPHO1 phosphatase. actives 1.1% (n = 290,000). inhibition, % at 13.3 µM. recombinant PHOSPHO1, absorbance phosphatase assay. AID 1565; in the data active means inhibition above about 60%
Target sequence (Q8TCT1 whole entry, looked up): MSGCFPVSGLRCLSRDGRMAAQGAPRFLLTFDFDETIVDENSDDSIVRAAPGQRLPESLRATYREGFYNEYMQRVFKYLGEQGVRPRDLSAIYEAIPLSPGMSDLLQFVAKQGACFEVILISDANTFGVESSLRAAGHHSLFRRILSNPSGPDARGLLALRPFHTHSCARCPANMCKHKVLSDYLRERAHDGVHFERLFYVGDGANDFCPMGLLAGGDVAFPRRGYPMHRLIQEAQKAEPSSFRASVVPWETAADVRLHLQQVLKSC
HDAC3 inhib: inhibitors of human histone deacetylase 3; recombinant HDAC3, fluorogenic peptide/trypsin coupled, fluorescence; inhibition, % at 8.3 µM; actives 0.15% (n = 320,000); in the data active means inhibition above about 26%, passing the limit was not always enough
Active calls of the source: *; ? = inconclusive; · = not tested or not shown; + = active, no number.

SMILES | p-CIP stab down | PvdQ acylase | GASC-1 inh | Mot1-301 SUMO | PHOSPHO1 inh | HDAC3 inhib
NC(=S)N/N=C/c1coc2ccc(Cl)cc2c1=O | -12 | -6 | 7 | 324* | 24 | -2
CS(=O)(=O)c1ccc2nc(NC(=O)CN3CCC(Cc4ccccc4)CC3)sc2c1 | -8 | -6 | 0 | 294* | 24 | -3
COCCn1nnnc1C(c1cc2cc(OC)ccc2[nH]c1=O)N1CCC(Cc2ccccc2)CC1 (stereo not drawn) | -6 | -13 | -5 | 40 | 4 | 0
CC(C)(C)c1ccc(C(=O)NCCC(=O)Nc2ccc3c(c2)OCCO3)cc1 | · | -7 | · | · | · | ·
Cc1ccc(C)c(-n2c(-c3ccncc3)n[nH]c2=S)c1 | 5 | 8 | -2 | 29 | 13 | ?
CCCCCC(=O)Nc1nc(C)c(-c2csc(Nc3ccccc3OCC)n2)s1 | 5 | -7 | 4 | 28 | 79* | 1
NS(=O)(=O)c1ccc(Cc2ncc(C(F)(F)F)cc2Cl)s1 | 1 | -4 | -6 | 217 | 4 | 1
CCCCOc1ccc(CC2CCC(=O)NC2=O)cc1 (stereo not drawn) | 0 | -4 | 9 | + | 28 | 2
CN(C)CCNC(=O)c1c(CSc2ccc(Cl)cc2)noc1C(=O)NCc1ccccc1 | · | -14 | -1 | 0 | · | 0
COc1ccc(Nc2nnc(SCc3cc([N+](=O)[O-])cc4c3OCOC4)s2)cc1 | -9 | -1 | 5 | -14 | 78* | 0
CN1CCN(C(=O)c2cnn(-c3ccccc3)c2NC(=O)c2ccccc2Br)CC1 | 7 | -14 | -2 | 331* | 16 | 8
Cc1ccc(-n2c(N)c(C(N)=O)sc2=S)cc1 | 1 | 10 | 1 | -4 | 93* | 8
COc1ccc(NC(=O)CSc2nc3sc(C)cc3c(=O)n2C)c(OC)c1 | -65 | -16 | 13 | -5 | 31 | -1
O=C(COC(=O)c1ccc([N+](=O)[O-])o1)Nc1ccc(F)cc1 | · | -2 | 1 | 19 | · | 2
O=C(O)Cc1ccc(NC(=O)C2CC=CCC2C(=O)O)cc1 (stereo not drawn) | -4 | · | -8 | 625* | -1 | -5
CCN(CCNC(=O)CN(C)S(=O)(=O)c1cccc2nsnc12)c1ccccc1 | 4 | -21 | -4 | -12 | 64* | 1
CCCSc1nc(C)c(-c2csc(C(C#N)=C3CCCC3)n2)cc1C#N | 1 | -3 | 7 | -14 | 74* | -1
O=C(NCc1cccnc1)C(=O)N/N=C/c1ccc([N+](=O)[O-])cc1 | -2 | 6 | -8 | -1 | 47 | 2
CCn1c(CSCc2ccc(C)cc2)nnc1SCC(=O)NCc1ccccc1 | -16 | 4 | 10 | -23 | -22 | -1
COc1ccc2c(C)c(CC(=O)N3CCN(C(=O)C4COc5ccccc5O4)CC3)c(=O)oc2c1 (stereo not drawn) | -6 | 6 | 11 | -8 | 64* | -80
CC(=O)Nc1nc(=S)n(-c2ccccc2)[nH]1 | -6 | 5 | -4 | 9 | 96* | ?
Clc1ccc(Sc2ccc(/C=N/n3cnnc3)o2)cc1 | -5 | 11 | 8 | 34 | 31 | -6
Fc1ccc(NC(=S)N2CCN(c3ccccn3)CC2)cc1Cl | · | -6 | 8 | -1 | · | 0
C=CCn1c(C(C)(C)C)nc2ccccc21 | 0 | -11 | 0 | 5 | 3 | 2
Nc1ccccc1C(=O)NNC1=C(C(=O)C(F)(F)F)CCC1 | -17 | -6 | 3 | 4 | 29 | 46*
SMILES | p-CIP stab down | PvdQ acylase | GASC-1 inh | Mot1-301 SUMO | PHOSPHO1 inh | HDAC3 inhib
COc1ccc(NC(=S)NNC(=O)c2ccccc2OC(F)F)cc1 | 13 | -2 | 1 | -4 | 73* | 2
O=C(Oc1ccc([N+](=O)[O-])cc1)c1cccnc1 | -10 | 2 | 5 | -11 | 5 | 32*
O=S(=O)(Cc1ccccc1)N=Nc1c(O)[nH]c2ccc(Br)cc12 | -4 | -4 | 7 | 6 | 65* | 7
CCSc1cc(C2C(C(=O)OC)=C(C)NC3=C2C(=O)CCC3)c(C)o1 (stereo not drawn) | 1 | -18 | 12 | -8 | 102* | -4
CCn1c(N)c(C(=O)NCc2cccnc2)sc1=S | 14 | -11 | 7 | -16 | 0 | 6
CC1(C)OC(C(O)(c2ccccc2)c2ccccc2)[C@@H](C(O)(c2ccccc2)c2ccccc2)O1 (stereo partly drawn) | -15 | -10 | -1 | 23 | -36 | 4
Cc1cc(C)cc(NC(=O)N2CCN(C/C=C/c3ccccc3)CC2)c1 | -1 | -7 | 10 | -4 | 10 | 4
CCOC(=O)c1cnn(-c2nc(OCC)cc(OCC)n2)c1C | 0 | -1 | 7 | -1 | 4 | 13
CC(C)(C)NC(=O)C(c1cccs1)N(Cc1ccc(F)cc1)C(=O)c1csnn1 (stereo not drawn) | -3 | -9 | -18 | 218 | 54 | -1
CCN(CC)C(=O)CSc1nc2ccccc2c(=O)n1CC | 10 | -5 | -1 | 2 | 18 | 1
CSc1ncc(C(=O)O)n1-c1ccc(F)cc1 | -12 | 5 | -21 | -9 | -3 | 3
CC1=Nc2ccccc2N=C(NC(=O)c2ccccc2)C1c1ccccc1 (stereo not drawn) | 2 | -8 | 6 | 10 | 17 | 34*
Cc1ccccc1N(CC(=O)Nc1ccc(S(=O)(=O)N2CCOCC2)cc1)S(C)(=O)=O | -4 | -5 | 7 | 6 | 63* | -2
O=S(=O)(c1ccc(Cl)cc1)c1snnc1-c1ccccc1 | -6 | 22 | -4 | 307* | 0 | 2
Cc1ccc(N2C(=O)c3ccccc3NC2(C(=O)O)c2ccccc2)cc1Cl (stereo not drawn) | 3 | -18 | -7 | -11 | 23 | 0
COc1cccc(C(=O)N2CCN(C(=O)C3COc4ccccc4O3)CC2)c1 (stereo not drawn) | -7 | -9 | -6 | 5 | 26 | 2
C=C(C)c1cccc(C(C)(C)NC(=O)NCc2cccnc2)c1 | -12 | -8 | -7 | 26 | 41 | 4
